# This is part of a sample that, as a whole, favours compounds with a hit. Of some 83,000 tested, about 20% had one in any assay.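 Percent growth is the endpoint: 0 to 100 indicates growth inhibition (40 means 60% inhibition), 0 means no net growth, and negative values indicate cell death.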 Active and inactive are the calls of the source.
# Test system: SK-MEL-28 melanoma
# Experiment: NCI-60 one-dose screen, 48 h (100 = growth as untreated, 0 = no growth, -100 = all killed)
# Conditions: 1 µM
# Method: Growth inhibition of the SK-MEL-28 human tumor cell line is measured as a screen for anti-cancer activity. Cells are grown in 96 well plates and exposed to the test compound for 48 hours. Compounds are tested at a single concentration, which is 10^-5 M for most compounds. The reported endpoint is percent growth (GI% or GIPRCNT), where numbers from 0 - 100% represent growth inhibition, and numbers from -100% - 0 represent cell death. For example, a value of 40 represents 60% growth inhibition. A value of 0 means no net growth occurred over the course of the experiment. A value of -40 indicates 40% of cells at the beginning of the experiment died by the end of the experiment. A value of -100 means all cells are dead at the end of the experiment.
# NCI-60 Human Tumor Cell Lines Screen was performed using the standard one-dose NCI protocol, which is described in more detail at https://dtp.cancer.gov/discovery_development/nci-60/default.htm.
# Compounds with GIPRCNT values below 10 were considered active. Activity score was based on GIPRCNT using the following formula: […]
# Score is 0 for GIPRCNT values of 100 or above, 50 for GIPRCNT values of 0, and 100 for GIPRCNT values of -100.
row,Structure (SMILES),growth
1,CC/C(=C(\c1ccc(O)cc1)c1ccc(OCCNC)cc1)c1ccccc1,98.5% (inactive)

# Same assay, conditions: 10 µM
row,Structure (SMILES),growth
1,CC/C(=C(\c1ccc(O)cc1)c1ccc(OCCNC)cc1)c1ccccc1,93.3% (inactive)

# Same assay, conditions: 10 µM unless noted
row,Structure (SMILES),growth
1,O=C(O)CC1S/C(=N/N=C/c2nc3ccccc3s2)NC1=O (stereo not given),117% (inactive)
2,COc1cc(C2CC(c3ccc(S(=O)(=O)NCCNc4nc(N(C)C)nc(N5CCOCC5)n4)cc3)=Nc3c(N)nc(N)nc3N2)cc(OC)c1OC (stereo not given),100% (inactive)
3,COc1ccc(-c2cc(C(=O)N=Nc3c(O)[nH]c4ccc(Cl)cc34)c3ccccc3n2)cc1,-6.34% (active)
4,COc1ccc(C2=Nc3c(N)nc(N)nc3NC(c3ccc(Oc4nc(Nc5ccc(F)cc5)nc(N(C)C)n4)c(OC)c3)C2)cc1 (stereo not given),93.2% (inactive)
5,C[C@@H]1CN(c2ccc3ncc(C#Cc4cncc(C(=O)Nc5ccc(CN6CCN(C)CC6)c(C(F)(F)F)c5)c4)n3n2)C[C@@H](C)O1,-58.4% (active)
6,CN(C)CCCc1ccc(Nc2cnn(C)c(=O)c2Cl)cc1,111% (inactive)
7,COc1ccc(C(=O)c2cc(C(C)=O)c3c(C)cc(C)cn23)cc1,72.9% (inactive)
8,O=C(NNC(=O)c1ccc(OCc2nc3ccc(Cl)cc3[nH]2)cc1)Nc1ccc(Cl)c(C(F)(F)F)c1,52.8% (inactive)
9,C=CCSc1nnc(-c2ccc(-c3nc4ccccc4[nH]3)cc2)o1,85.6% (inactive)
10,COc1ccc(N=Nc2c(N)nn3c(-c4ccc5c(c4)C=S=C5)ccnc23)cc1,63.1% (inactive)
11,N#CC1=C(c2ccco2)Nc2c(c(-c3ccccc3)nn2-c2ccccc2)C12C(=O)Nc1ccc(Br)cc12 (stereo not given),67.5% (inactive)
12,O=C(N/N=C/c1occc1Br)c1[nH]c2ccc(Br)cc2c1-c1ccccc1,-96.5% (active)
13,O=C(NNC(=S)NC(=O)c1ccccc1)c1ccc(OCc2nc3ccc(Cl)cc3[nH]2)cc1,-82.7% (active)
14,CCOC(=O)/C(F)=C/C1CC1C1CCN(C(=O)OC(C)(C)C)CC1 (stereo not given),119% (inactive)
15,CC(Nc1ncnc2ccc(-c3ccc4oc(N)nc4c3)cc12)c1ccccc1 (stereo not given),17.4% (inactive)
16,CCCCCCCCc1ccc(C(=O)Nc2ccc(C)c(OP(=O)(O)O)c2)cc1,116% (inactive)
17,Nc1nn2c(-c3cc4ccccc4oc3=O)ccnc2c1N=Nc1ccccc1,90.2% (inactive)
18,COc1ccc(NC(=O)Cn2c(/C=C/c3cccc(OC)c3)nc3ccccc3c2=O)cc1,89.3% (inactive)
19,Cc1ccc(C(=O)Nc2cc(-c3ccncc3)cc(C(F)(F)F)c2)cc1C#Cc1cnc2cccnn12,16.2% (inactive)

row,Structure (SMILES),growth
1,C#CCN(C)CCCOc1ccc(N(C)C(=O)c2cc(C(C)C)c(O)cc2O)cc1Cl,15.9% (inactive)
2,NC(=Nc1ccc(OCCCCCCCCn2cnnn2)cc1)c1ccccc1,65.1% (inactive)
3,CCOc1ccccc1[C@H]1C(C(=O)c2ccc(Cl)cc2)C2(N[C@@H]1c1ccccc1)C(=O)Nc1ccccc12 (stereo not given in full),40.8% (inactive)
4,O=C(c1ccc(Cl)cc1)C1[C@H](c2ccccc2Cl)[C@@H](c2ccccc2)NC12C(=O)Nc1ccccc12 (stereo not given in full),-57.3% (active)
5,Oc1cncc(-c2ccc3ncnc(N4CCc5cc(F)c(Cl)cc54)c3c2)c1,77.6% (inactive)
6,O=C1c2cccc3c(N4CCN(c5ccccc5)CC4)ccc(c23)C(=O)N1c1cccc(-c2nn(-c3ccccc3)cc2-c2nc3ccccc3s2)c1,104% (inactive)
7,O=C(NN1C(=O)/C(=C/C=C/c2ccc([N+](=O)[O-])o2)SC1=S)c1ccc([N+](=O)[O-])cc1,-99% (active)
8,COc1cc(CNC(=O)C[C@H](C)CCC=C(C)C)ccc1OCc1cn(-c2ccccc2Cl)nn1,69.8% (inactive)
9,COc1ccc(-c2nc3ccccc3n2CC(=O)N=Nc2c(O)[nH]c3ccc(OC)cc23)cc1,81.2% (inactive)
10,O=C(c1ccc(O)cc1)C1[C@H](c2ccc(Cl)cc2)[C@@H](c2ccccc2)NC12C(=O)Nc1ccccc12 (stereo not given in full),17.9% (inactive)
11,O=C(CSc1nnc(-c2ccc(-c3nc4ccccc4[nH]3)cc2)o1)Nc1ccccc1,36.3% (inactive)
12,O=C(CSc1nnc(-c2ccc(-c3nc4ccccc4[nH]3)cc2)o1)Nc1ccc(Br)cc1,-63.6% (active)
13,O=C(Nc1nc2ccc([N+](=O)[O-])cc2s1)Nc1ccccc1F,22% (inactive)
14,Cc1ccc2nc(COc3ccc(C(=O)NNC(=O)Nc4ccc(Cl)c(C(F)(F)F)c4)cc3)[nH]c2c1,-35.4% (active)
15,COc1ccc(/C=C/C(=O)c2ccc(S(=O)(=O)NCCNc3nc(N(C)C)nc(N4CCOCC4)n3)cc2)cc1,95.1% (inactive)
16,CS(=O)(=O)Nc1cc(-c2ccc3ncnc(Nc4ccc(OCc5cccnc5)c(Cl)c4)c3c2)cnc1Cl,-6.84% (active)
17,COc1ccc(/C=C/c2nc3ccccc3c(=O)n2CC(=O)Nc2ccccc2)cc1,79.1% (inactive)
18,O=C(Nc1nc2ccccc2s1)Nc1ccccc1Cl,102% (inactive)
19,O=C1Nc2ccccc2/C1=C/C(=O)c1cc2ccccc2oc1=O,36.7% (inactive)
